Experimental findings from PubChem BioAssay (EPA / NIEHS) are described below.

Active and inactive are the calls of the source. How the source made its calls: active means hit-call score of the fitted dose curve at least 0.9, where 1 is the maximum; inactive means score below 0.9.

Assay [1] is described as follows: BSK_hDFCGF_SRB: Viability Assessment in the BioMAP Diversity Plus: hDFCGF Assay (AID 2283061).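 Further: cells exposed to compound for 24 h before the read.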 The following applies: primary human foreskin fibroblasts. In outline: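 SRB-based viability read on primary human skin fibroblasts at 24 h: TCA fixation, 0.1% dye, 560 nm. Gain or loss of signal is fitted against the DMSO negative control.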
Read-out in assay [2]: TIMP metallopeptidase inhibitor 1 (TIMP1), TIMP1 (gene 7076)
Briefly: BSK_hDFCGF_TIMP1: BioMAP Diversity Plus: hDFCGF Assay for TIMP metallopeptidase inhibitor 1 (TIMP1) Biomarker Activity (AID 2283062). The following applies: primary human foreskin fibroblasts; actives raise or lower the signal. An outline of the steps:
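Bidirectional curve fitting against DMSO baseline yielded this endpoint, based on ELISA detection of TIMP-1 in primary human foreskin fibroblasts exposed to compound for 24 h.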

Read-out in assay [3]: Monokine induced gamma interferon (MIG), CXCL9 (gene 4283)
Kind of assay: BSK_hDFCGF_MIG: BioMAP Diversity Plus: hDFCGF Assay for Monokine induced gamma interferon (MIG) Biomarker Activity (AID 2283063). The following applies: primary human foreskin fibroblasts; actives raise or lower the signal. An outline of the steps:
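Endpoint derived by bidirectional fitting relative to DMSO; MIG quantified via ELISA in primary human foreskin fibroblasts harvested 24 h after dosing.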

Read-out in assay [4]: Matrix Metallopeptidase 1 (MMP1), MMP1 (gene 4312)
Kind of assay: BSK_hDFCGF_MMP1: BioMAP Diversity Plus: hDFCGF Assay for Matrix Metallopeptidase 1 (MMP1) Biomarker Activity (AID 2283064). The following applies: primary human foreskin fibroblasts; actives raise or lower the signal. In outline: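 Primary human foreskin fibroblasts in the hDFCGF system were dosed with test chemical, and MMP1 was measured by ELISA 24 h later. Values come from bidirectional curve fitting against the DMSO baseline.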

Read-out in assay [5]: Vascular cell adhesion molecule 1 (VCAM1), VCAM1 (gene 7412)
Briefly: BSK_hDFCGF_VCAM1: BioMAP Diversity Plus: hDFCGF Assay for Vascular cell adhesion molecule 1 (VCAM1) Biomarker Activity (AID 2283065).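 On AC50: VCAM-1 protein level quantified by ELISA after 24 h chemical exposure.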 The conditions noted are these: primary human foreskin fibroblasts; actives raise or lower the signal. In outline: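 Measured after 24 h chemical treatment of primary human skin fibroblasts, VCAM-1 was detected by ELISA and concentration-response analysed in both directions versus DMSO vehicle.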

Read-out in assay [6]: Plasminogen activator inhibitor-1 (PAI1), SERPINE1 (gene 5054)
Kind of assay: BSK_hDFCGF_PAI1: BioMAP Diversity Plus: hDFCGF Assay for Plasminogen activator inhibitor-1 (PAI1) Biomarker Activity (AID 2283066). The following applies: primary human foreskin fibroblasts; actives raise or lower the signal. An outline of the steps: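 Human foreskin fibroblast primary cells, 24 h chemical exposure; PAI-1 measured by ELISA. Bidirectional fitting relative to DMSO; parallel cultures stained with SRB for total protein to flag overt cytotoxicity.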

Read-out in assay [7]: Intercellular Adhesion Molecule 1 (ICAM1), ICAM1 (gene 3383)
Briefly: BSK_KF3CT_ICAM1: BioMAP Diversity Plus: KF3CT Assay for Intercellular Adhesion Molecule 1 (ICAM1) Biomarker Activity (AID 2283067). The conditions noted are these: primary human keratinocytes with fibroblasts; actives raise or lower the signal. In outline: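 Bidirectional curve fitting against a DMSO baseline was applied to ICAM-1 ELISA signal from primary human skin co-cultures harvested 24 h after treatment, with SRB staining of parallel wells for overt cytotoxicity.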

Read-out in assay [8]: Interferon-gamma inducible Protein 10 (IP10), CXCL10 (gene 3627)
Kind of assay: BSK_KF3CT_IP10: BioMAP Diversity Plus: KF3CT Assay for Interferon-gamma inducible Protein 10 (IP10) Biomarker Activity (AID 2283068). The conditions noted are these: primary human keratinocytes with fibroblasts; actives raise or lower the signal. In outline: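 Human keratinocyte plus foreskin fibroblast primary co-culture exposed to test chemical for 24 h; IP-10 measured by ELISA. Concentration-response fitted bidirectionally against DMSO control as baseline.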

Assay [9] can be described thus: BSK_KF3CT_SRB: Viability Assessment in the BioMAP Diversity Plus: KF3CT Assay (AID 2283069).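 Further: total protein by sulforhodamine B staining as a cytotoxicity measure; read 24 h after compound addition.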 The conditions noted are these: primary human keratinocytes with fibroblasts. An outline of the steps:
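Human primary keratinocyte plus foreskin fibroblast co-culture exposed to chemicals for 24 h. Total protein measured by 0.1% sulforhodamine B staining after 10% TCA fixation, read at 560 nm; bidirectional fitting versus DMSO baseline.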

Read-out in assay [10]: Interleukin-1 alpha (IL1a), IL1A (gene 3552)
Kind of assay: BSK_KF3CT_IL1a: BioMAP Diversity Plus: KF3CT Assay for Interleukin-1 alpha (IL1a) Biomarker Activity (AID 2283070). The conditions noted are these: primary human keratinocytes with fibroblasts; actives raise or lower the signal. In outline:
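Human keratinocyte plus foreskin fibroblast primary co-culture, sampled 24 h after chemical dosing. IL-1a measured by ELISA; responses fitted bidirectionally against DMSO baseline (negative control), so gain or loss of signal both count.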

Read-out in assay [11]: TIMP metallopeptidase inhibitor 2 (TIMP2), TIMP2 (gene 7077)
Kind of assay: BSK_KF3CT_TIMP2: BioMAP Diversity Plus: KF3CT Assay for TIMP metallopeptidase inhibitor 2 (TIMP2) Biomarker Activity (AID 2283071). The conditions noted are these: primary human keratinocytes with fibroblasts; actives raise or lower the signal. An outline of the steps:
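Co-culture of human primary keratinocytes and foreskin fibroblasts, measured 24 h after chemical dosing. TIMP-2 quantified by ELISA and fitted in both directions relative to DMSO. Cytotoxicity checked in parallel cultures by SRB total-protein staining.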

Read-out in assay [12]: Transforming growth factor beta 1 (TGFb1), TGFB1 (gene 7040)
Kind of assay: BSK_KF3CT_TGFb1: BioMAP Diversity Plus: KF3CT Assay for Transforming growth factor beta 1 (TGFb1) Biomarker Activity (AID 2283072). The following applies: primary human keratinocytes with fibroblasts; actives raise or lower the signal. In outline:
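Human keratinocyte/foreskin fibroblast co-culture; TGF-b1 measured by ELISA 24 h after dosing, fitted bidirectionally versus DMSO. Cytotoxicity checked in parallel cultures by total protein (SRB staining, 560 nm).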

Read-out in assay [13]: C-C motif chemokine 2 (Homo sapiens) (UniProt P13500)
Kind of assay: BSK_KF3CT_MCP1: BioMAP Diversity Plus: KF3CT Assay for Monocyte Chemoattractant Protein 1 (MCP1/CCL2) Biomarker Activity (AID 2283073). The conditions noted are these: primary human keratinocytes with fibroblasts; actives raise or lower the signal. An outline of the steps: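 Biomarker MCP-1 is measured by ELISA in primary human keratinocytes co-cultured with foreskin fibroblasts, 24 h after chemical treatment; DMSO serves as the negative control and activity baseline.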

Read-out in assay [14]: Matrix Metallopeptidase 9 (MMP9), MMP9 (gene 4318)
Kind of assay: BSK_KF3CT_MMP9: BioMAP Diversity Plus: KF3CT Assay for Matrix Metallopeptidase 9 (MMP9) Biomarker Activity (AID 2283074).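 On AC50: MMP9 protein level quantified by ELISA in the co-culture.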 The conditions noted are these: primary human keratinocytes with fibroblasts; actives raise or lower the signal. In outline: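 Keratinocyte plus foreskin fibroblast human primary skin co-culture was dosed with chemical and MMP-9 was quantified by ELISA 24 h later. Bidirectional curve fitting used DMSO as negative control and activity baseline.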

Read-out in assay [15]: urokinase plasminogen activator (uPA), PLAU (gene 5328)
Kind of assay: BSK_KF3CT_uPA: BioMAP Diversity Plus: KF3CT Assay for urokinase plasminogen activator (uPA) Biomarker Activity (AID 2283075). The following applies: primary human keratinocytes with fibroblasts; actives raise or lower the signal. In outline: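 Human keratinocyte plus foreskin fibroblast primary co-culture exposed to chemical for 24 h. uPA levels were quantified by ELISA, and activity was fitted bidirectionally against a DMSO negative-control baseline.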

Read-out in the next assay: CD40, CD40 (gene 958)
Briefly: BSK_LPS_CD40: BioMAP Diversity Plus: LPS Assay for CD40 Biomarker Activity (AID 2283076). The following applies: primary human HUVEC with PBMC; actives raise or lower the signal. In outline:
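Using a multiplexed primary human co-culture (umbilical vein endothelium plus PBMC), CD40 was read by ELISA 24 h after dosing, with cytotoxicity tracked by sulforhodamine B staining of parallel cultures and activity fitted bidirectionally versus DMSO.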

Read-out in assay [16]: E-selectin (Homo sapiens) (UniProt P16581)
Briefly: BSK_LPS_Eselectin: BioMAP Diversity Plus: LPS Assay for Eselectin Biomarker Activity (AID 2283077). The conditions noted are these: primary human HUVEC with PBMC; actives raise or lower the signal. An outline of the steps: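 Dose chemical onto LPS-driven HUVEC/PBMC co-culture; after 24 h, run ELISA for E-selectin; fit up- and down-going responses relative to DMSO control.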

Read-out in assay [17]: Interleukin-8 (IL8), CXCL8 (gene 3576)
Kind of assay: BSK_LPS_IL8: BioMAP Diversity Plus: LPS Assay for Interleukin-8 (IL8) Biomarker Activity (AID 2283078). The following applies: primary human HUVEC with PBMC; actives raise or lower the signal. In outline:
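In this LPS system, chemical-treated human umbilical vein endothelium/PBMC co-cultures were harvested at 24 h for IL-8 ELISA.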

Assay [18] is described as follows: BSK_LPS_SRB: Viability Assessment in the BioMAP Diversity Plus: LPS Assay (AID 2283079).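 Further: total protein by sulforhodamine B absorbance as a cytotoxicity measure; measured one day after compound addition.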 The conditions noted are these: primary human HUVEC with PBMC. An outline of the steps: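 Cytotoxicity endpoint in human endothelial–PBMC co-culture: 24 h exposure, then SRB (0.1%) staining, 560 nm read.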
Read-out in assay [19]: Interleukin-1 alpha (IL1a), IL1A (gene 3552)
Briefly: BSK_LPS_IL1a: BioMAP Diversity Plus: LPS Assay for Interleukin-1 alpha (IL1a) Biomarker Activity (AID 2283080). The following applies: primary human HUVEC with PBMC; actives raise or lower the signal. An outline of the steps:
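Primary human HUVEC and PBMC co-culture stimulated with LPS is dosed and harvested at 24 h. Both increases and decreases in ELISA-measured IL-1a are scored relative to DMSO.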

E-selectin (Homo sapiens), sequence (P16581 whole entry, looked up): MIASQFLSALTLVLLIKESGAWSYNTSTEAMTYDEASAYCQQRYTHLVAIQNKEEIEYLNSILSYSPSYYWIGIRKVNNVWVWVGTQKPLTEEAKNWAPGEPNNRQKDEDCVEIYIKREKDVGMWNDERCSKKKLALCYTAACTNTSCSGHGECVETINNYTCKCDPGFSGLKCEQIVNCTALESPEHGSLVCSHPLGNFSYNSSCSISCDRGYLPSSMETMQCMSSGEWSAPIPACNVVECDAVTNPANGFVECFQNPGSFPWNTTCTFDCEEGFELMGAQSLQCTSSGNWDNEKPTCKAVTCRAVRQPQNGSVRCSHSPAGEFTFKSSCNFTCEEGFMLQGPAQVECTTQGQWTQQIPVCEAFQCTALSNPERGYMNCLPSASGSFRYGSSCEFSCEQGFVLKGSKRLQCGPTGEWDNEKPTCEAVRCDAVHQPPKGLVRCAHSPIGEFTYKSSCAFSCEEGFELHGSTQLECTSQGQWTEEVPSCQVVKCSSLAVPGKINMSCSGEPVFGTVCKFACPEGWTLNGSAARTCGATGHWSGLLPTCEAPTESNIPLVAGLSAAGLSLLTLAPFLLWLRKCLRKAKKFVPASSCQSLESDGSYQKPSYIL

As to `C=C[Si](OCC)(OCC)OCC`, the outcome in assay [1], in assay [2], in assay [3], in assay [4], in assay [5] and in [6] was inactive. The outcome in [7], in assay [8], in [9], in assay [10], in assay [11] and in assay [12] was inactive. Besides, the outcome is “inactive” in assay [13]; “inactive” in assay [14]; “inactive” in assay [15]; “inactive” in the assay with CD40, CD40 (gene 958); “inactive” in [16]; “inactive” in assay [17]. Also, the outcome in assay [18] and in assay [19] was inactive.
`O=[N+]([O-])c1cc(C(F)(F)F)ccc1Cl`: the result in assay [1], in assay [2], in [3], in assay [4], in [5] and in assay [6] was inactive. Further, the result in [7], in assay [8], in assay [9], in assay [10], in [11] and in [12] was inactive. Moreover, the outcome in assay [13] is “inactive”; in assay [14] it was “inactive”; in assay [15] it was “inactive”; in the assay with CD40, CD40 (gene 958) it was “inactive”; in [16], “inactive”; in assay [17], “inactive”. For the same compound, the outcome in assay [18] and in assay [19] was inactive.
For the compound `CC(=O)/C=C/C1=C(C)CCCC1(C)C`, the result in [1], in assay [2], in assay [3], in assay [4], in [5] and in assay [6] was inactive. Besides, the outcome in assay [7], in [8], in assay [9], in assay [10], in [11] and in assay [12] was inactive. In addition, the outcome in [13] was “inactive”; in assay [14], “inactive”; in assay [15], “inactive”; in the assay with CD40, CD40 (gene 958), “inactive”; in assay [16], “inactive”; in assay [17], “inactive”. The outcome in [18] and in [19] was inactive.
Regarding `O=C(O)c1ccc([N+](=O)[O-])cc1`, the outcome in assay [1], in assay [2], in assay [3], in [4], in assay [5] and in assay [6] was inactive. The result in assay [7], in assay [8], in [9], in assay [10], in assay [11] and in assay [12] was inactive. The outcome in assay [13] is “inactive”; in [14], “inactive”; in assay [15], “inactive”; with CD40, CD40 (gene 958), “inactive”; in assay [16], “inactive”; in assay [17], “inactive”. Besides, the result in assay [18] and in [19] was inactive.
As a reminder, the AC50 is the concentration giving half of the maximal activity seen. Regarding `CN(CCOc1ccc(CC2SC(=O)NC2=O)cc1)c1ccccn1` (stereo not given), the result in assay [1], in [2], in assay [3], in assay [4], in assay [5] and in [6] was inactive. Further, the result in assay [7], in [8], in assay [9], in [11], in assay [13] and in assay [16] was inactive. For the same compound, the result in assay [17], in [18] and in assay [19] was inactive. The AC50 in assay [10] was 0.582 µM (active); in [12], 0.016 µM (active); in assay [14] it was 3.97 µM (active); in assay [15], 0.016 µM (active); with CD40, CD40 (gene 958), 13 µM (active).
Turning to `BrC1CCC(Br)C(Br)CCC(Br)C(Br)CCC1Br` (stereo not given), the concentration at half-maximal activity (AC50) is 1.5 µM (active) in assay [1]; 4.68 µM (active) in assay [5]; 1.37 µM (active) in assay [6]; 4.53 µM (active) in assay [8]; 1.53 µM (active) in assay [11]; 4.72 µM (active) in assay [14]. Further, the AC50 was 4.69 µM (active) in assay [15]; 4.57 µM (active) in the assay with CD40, CD40 (gene 958); 4.63 µM (active) in assay [18]; 4.58 µM (active) in assay [19]. Moreover, the outcome in [2], in assay [3], in [4], in [7], in [9] and in assay [10] was inactive. The outcome in assay [12], in [13], in [16] and in [17] was inactive.
